Compound activity: PubChem, several laboratories
The list is not random: actives were taken first. Their share in the collection is about 5.1%.
TMEM16A act: TMEM16A chloride channel activators or potentiators, primary screen, cell-based, HTS. B-score at 10 µM. 340,000 compounds, 0.3% hits. HEK293 TMEM16A/YFP-H148Q/I152L, iodide quench fluorescence; stronger effect = lower value;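 active means fluorescence-ratio B-score plate-corrected deviation score at least 3 library SD below zero, with starting fluorescence score within 5 deviations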;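 further: channel opened by trigger with iodide after compound preincubation; score built on the fluorescence ratio of max minus min over baseline; more negative score means more quench and so TMEM16A activation or potentiation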
MPTP inh: mitochondrial permeability transition pore inhibitors, primary screen, biochemical, isolated mouse mitochondria, absorbance; Ca2+ swelling absorbance, 30 min; inhibition, % at 10 µM; 360,000 compounds, 1.4% hits;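 active means inhibition of 50% or more, scaled per plate between neutral and stimulator controls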
CRFR2-BP ag: agonists of CRF-BP/CRF-R2 complex, primary screen, cell-based, HEK293, calcium dye fluorescence, uHTS; CRF-binding protein / CRF receptor 2 complex (human); calcium dye fluorescence (FLIPR); percent of saturating CRF peptide response; activation, % at 13.2 µM; 350,000 compounds, 0.46% hits;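 active means activation of at least 50%, plus an integration ratio under a set limit after plate pattern correction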
ANO1 block: TMEM16A chloride channel inhibitors, primary screen, cell-based, HTS. Anoctamin-1 (Mus musculus), Q8BHY3. HEK293 TMEM16A/YFP iodide influx fluorescence, ionomycin. normalized B-score (activity score, 25-100; higher = stronger inhibition) at 10 µM. 310,000 compounds, 1.2% hits. AID 588511, 2011;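 active means ratio plate-corrected score three or more library SD toward inhibition, starting fluorescence score within five deviations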;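 further: score derived from kinetic fluorescence span divided by baseline fluorescence per well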
GRIN3A LBD mod: binders of NR3A ligand-binding domain, primary screen, biophysical, differential scanning fluorimetry, uHTS | Glutamate receptor ionotropic, NMDA 3A (GRIN3A) ligand-binding domain | NR3A LBD differential scanning fluorimetry, Tm shift; 0% = protein alone, 100% = glycine-bound protein | Tm shift relative to glycine control, % at 25 µM | 340,000 compounds, 2.5% hits;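 active means melting temperature shift of at least 10% of the positive control shift, at one fixed dose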
CRFBP-R2 block: antagonists of CRF-BP/CRF-R2 complex, primary screen, cell-based, HEK293, calcium dye fluorescence, uHTS. CRF-induced calcium fluorescence. inhibition, % at 11.8 µM. 350,000 compounds, 0.59% hits;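 active means inhibition of the ligand-induced calcium signal above about 50% at the single tested concentration, limit read from the data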
TMEM16A reconf: TMEM16A chloride channel inhibitors, confirmation, cell-based, re-confirmation; inhibition, % at 10 µM; AID 652189, 2013; 2,300 compounds, 39% hits; HEK293 TMEM16A/YFP-H148Q, iodide quench fluorescence; ionomycin added to raise cell calcium; shares compounds with ANO1 block;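 active means mean duplicate percent inhibition, scaled so buffer wells are 0 and the reference blocker 100, over three buffer SD above buffer mean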
TMEM16A Ca cntr: calcium mobilization in TMEM16A/YFP HEK293 cells, confirmation, counter-screen for TMEM16A inhibitor project; shares compounds with ANO1 block; calcium response (% of ionomycin), % at 10 µM; AID 652231, 2013; Fluo4 calcium mobilization; 2,300 compounds, 2% hits;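 active means duplicate-averaged calcium signal over 20% of the ionomycin maximum, relative to buffer baseline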;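 further: each well's signal is peak minus trough fluorescence divided by its pre-addition baseline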
YFP-HEK293 quench: iodide YFP quench changes in parental YFP-HEK293, counter-screen for TMEM16A inhibitor project, cell-based. shares compounds with ANO1 block. ionomycin. YFP ratio F(max-min)/F0 at 10 µM. 2,300 tested, under 10 active. AID 652233, 2013;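 active means yellow fluorescent protein signal ratio exceeding the buffer control mean by over 5 SD of those controls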;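 further: ratio is mean of duplicate wells from kinetic YFP trace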
ClC-1 inh: ClC-1 chloride channel inhibition, selectivity assay for TMEM16A inhibitor project, cell-based, voltage-dependent ClC-1. AID 652236, 2013. ratio percent, % at 10 µM. CHO ClC-1-YFP, iodide influx fluorescence quench; iodide control reads 0, buffer control 100. shares compounds with ANO1 block. 2,300 tested, under 10 active;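 active means duplicate-mean ratio percent above the mean of iodide-only control wells, which defines zero, plus 5 of their SD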;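 further: higher percent means stronger block of ClC-1 iodide influx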
Target sequence (P35524 whole entry, looked up): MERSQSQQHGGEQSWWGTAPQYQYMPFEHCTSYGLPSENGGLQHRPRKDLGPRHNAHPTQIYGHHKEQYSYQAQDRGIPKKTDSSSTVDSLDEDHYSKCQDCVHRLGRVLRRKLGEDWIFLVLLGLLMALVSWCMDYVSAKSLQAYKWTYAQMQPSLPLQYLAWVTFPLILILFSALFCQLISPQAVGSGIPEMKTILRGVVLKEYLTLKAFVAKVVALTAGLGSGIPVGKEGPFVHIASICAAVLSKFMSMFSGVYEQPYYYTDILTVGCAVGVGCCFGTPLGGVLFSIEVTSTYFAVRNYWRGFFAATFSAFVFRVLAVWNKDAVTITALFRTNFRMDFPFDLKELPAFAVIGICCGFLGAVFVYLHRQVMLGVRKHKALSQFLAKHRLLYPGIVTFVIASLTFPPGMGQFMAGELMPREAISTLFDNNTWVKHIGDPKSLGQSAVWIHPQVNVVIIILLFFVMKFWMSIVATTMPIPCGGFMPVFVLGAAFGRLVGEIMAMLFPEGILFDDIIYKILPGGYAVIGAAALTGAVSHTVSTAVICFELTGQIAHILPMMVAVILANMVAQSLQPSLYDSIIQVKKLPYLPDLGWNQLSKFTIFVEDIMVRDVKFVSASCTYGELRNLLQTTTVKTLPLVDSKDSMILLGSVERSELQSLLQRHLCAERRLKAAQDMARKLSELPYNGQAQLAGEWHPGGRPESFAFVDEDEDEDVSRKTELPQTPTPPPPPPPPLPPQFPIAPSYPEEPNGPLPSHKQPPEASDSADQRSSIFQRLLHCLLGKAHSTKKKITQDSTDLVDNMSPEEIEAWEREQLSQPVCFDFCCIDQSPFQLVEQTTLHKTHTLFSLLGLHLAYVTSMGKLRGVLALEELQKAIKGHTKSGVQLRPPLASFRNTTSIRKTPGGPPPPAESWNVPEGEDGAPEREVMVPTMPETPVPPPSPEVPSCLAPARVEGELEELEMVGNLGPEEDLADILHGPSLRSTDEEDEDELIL
Large screens that a line does not name were inactive (follow-up assays come after a bar, where shown).

O=C(NC1CCCCC1)C1CCCN1S(=O)(=O)c1cccc2nsnc12 (configuration not stated)	ANO1 block 100 | TMEM16A reconf inactive | TMEM16A Ca cntr inactive | YFP-HEK293 quench inactive | ClC-1 inh inactive
CCC(C)(C)NC(=O)c1cc(C(=O)OC)cc([N+](=O)[O-])c1	none
Cc1ccc(NC(=O)C(C)c2ccc(-c3ccccc3)c(F)c2)c(C)c1 (configuration not stated)	ANO1 block 25 | TMEM16A reconf inactive | TMEM16A Ca cntr inactive | YFP-HEK293 quench inactive | ClC-1 inh inactive
CCN(CC)S(=O)(=O)c1cc(OC)c(Cl)cc1Cl	none
CC(=O)c1ccc(NC(=O)c2ccc3snnc3c2)cc1	none
C/C(=N\Nc1ccc(F)cc1F)c1ccc(Br)s1	none
Cc1cc(N)ccc1NC(=O)c1ccccc1	ANO1 block 100 | TMEM16A reconf inactive | TMEM16A Ca cntr inactive | YFP-HEK293 quench inactive | ClC-1 inh inactive
O=C(Nc1cccc(C(F)(F)F)c1)c1cc[n+]([O-])cc1	ANO1 block 100 | TMEM16A reconf inactive | TMEM16A Ca cntr inactive | YFP-HEK293 quench inactive | ClC-1 inh inactive
CCCc1ccc(OCc2ccc(C(=O)N3CCCC3)o2)cc1	ANO1 block 100 | TMEM16A reconf 62% | TMEM16A Ca cntr inactive | YFP-HEK293 quench inactive | ClC-1 inh inactive
COc1ccc(/C=C/C(=O)c2c(C)nc3ccccn23)cc1	none
CSc1ccc(C2NC(=O)c3c(sc4c3CCN(C)C4)N2)cc1 (configuration not stated)	none | TMEM16A reconf inactive | TMEM16A Ca cntr inactive | YFP-HEK293 quench inactive | ClC-1 inh inactive
COc1ccc(Cl)cc1C(=O)CSc1nnnn1C1CCCCC1	ANO1 block 100 | TMEM16A reconf inactive | TMEM16A Ca cntr inactive | YFP-HEK293 quench inactive | ClC-1 inh inactive
NC(=O)c1ccsc1NC(=O)COC(=O)Cc1cccc2ccccc12	ANO1 block 25, GRIN3A LBD mod 24 | TMEM16A reconf 45% | TMEM16A Ca cntr inactive | YFP-HEK293 quench inactive | ClC-1 inh inactive
Cc1cccnc1NC(=O)c1ccc(NS(=O)(=O)/C=C/c2ccccc2)cc1	none
Cc1cc(=O)n2[nH]c(C)c(-c3ccccc3)c2n1	none
CCCN(CCC)c1nc(NC2CCN(C(=O)OCC)CC2)nc(OC)n1	ANO1 block 25 | TMEM16A reconf inactive | TMEM16A Ca cntr inactive | YFP-HEK293 quench inactive | ClC-1 inh inactive
Cc1ccc(NS(=O)(=O)c2cccc(C(=O)N3CCN(C(=O)c4ccco4)CC3)c2)cc1	none (no result: ANO1 block)
Cc1ccccc1-n1c(SCC(=O)N2CCN(c3ccccn3)CC2)nnc1N1CCOCC1	none (no result: ANO1 block)
CCOCCC(=O)Nc1ccc2c(c1)c(=O)n(C)n2-c1ccccc1F	none (no result: TMEM16A act, CRFR2-BP ag, ANO1 block, GRIN3A LBD mod, CRFBP-R2 block)
